hcDAF-12 act = activators of H. contortus DAF-12 nuclear receptor; AID 652067; hit rate 1.4% among 370,000; HEK293 hcDAF-12 lit1-tk-luc reporter, luminescence; 0% DMSO, 100% Δ7-dafachronic acid; activation, % at 6.8 µM;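 active = activation above the mean of all tested compounds plus 3 SD, cut at about 5.5% in these data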
DAX1 inh-1 = blocks DAX1 repression of SF-1 activated StAR promoter | HEK293T StAR-luciferase reporter, SF-1/DAX-1 repression relief | inhibition, % at 6.8 µM | hit rate 1.1% among 370,000 | AID 652010;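 active = inhibition above the mean over all tested compounds plus 3 SD, cut at about 3.6% in these data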;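 note: higher inhibition means more luminescence from relief of DAX-1 repression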
AHR act = activates the human aryl hydrocarbon receptor; P35869; AHR-responsive luciferase reporter cells, luminescence; activation, % at 5 µM; hit rate 2.5% among 320,000; in the data active = activation above about 47%
ssDAF12 agonist = S. stercoralis DAF-12 activation, primary screen | HEK293 ssDAF-12/GRIP1 lit1-tk-luc reporter, luminescence; % of 3 µM dafachronic acid response | activation, % at 6.8 µM | hit rate 1% among 370,000 | AID 652126;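 active = activation above the mean over all tested compounds plus 3 SD, cut at about 0.9% in these data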
DAX1 inh-2 = inhibits human nuclear receptor DAX1; P51843; HEK293 Gal4-DAX1 luciferase reporter, luminescence; inhibition, % at 6.75 µM; hit rate 0.99% among 340,000; AID 504766;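 active = inhibition above the mean over all tested compounds plus 3 SD, cut at about 4.2% in these data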;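 note: inhibition shows as a rise in luminescence from relieved DAX1 repression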
Target sequence (P51843 207-470 limits assumed): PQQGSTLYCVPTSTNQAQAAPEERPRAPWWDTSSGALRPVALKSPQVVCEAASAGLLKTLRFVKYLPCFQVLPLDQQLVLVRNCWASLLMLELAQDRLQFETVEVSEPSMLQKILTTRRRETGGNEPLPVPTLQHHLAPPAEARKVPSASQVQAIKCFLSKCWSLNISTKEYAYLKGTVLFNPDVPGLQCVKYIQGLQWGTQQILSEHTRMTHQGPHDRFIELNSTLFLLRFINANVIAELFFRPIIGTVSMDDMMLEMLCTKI
hgDAF12 agonist = hgDAF-12 agonism, primary luciferase screen; HEK293 GAL4-hgDAF12 UAS-luciferase reporter, agonist luminescence; normalized to butyrate control; activation, % at 6.8 µM; hit rate 1.8% among 370,000; AID 687014;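 active = activation above a cutoff set at the mean of all screened compounds plus 3 SD, cut at about 10% in these data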
A number is an active result; i = inactive; nt = not tested or not shown. Compounds with a hit are over-represented: about 5.7% of the library has one in this group of screens.

SMILES	hcDAF-12 act	DAX1 inh-1	AHR act	ssDAF12 agonist	DAX1 inh-2	hgDAF12 agonist
Cc1ccc(NC(=O)Nc2ccc3c(c2)nnn3C)cc1C	i	i	i	i	5.3	i
CC(=O)c1ccc(NC(=O)C[n+]2ccccc2)cc1	i	i	i	i	i	i
Cc1ccc(S(=O)ONc2cccc(NOS(=O)c3ccc(C)cc3)c2)cc1 (configuration not stated)	i	i	nt	i	i	i
N#CC(C#N)=C1C=CC=CN1/C(=C\c1ccco1)C(=O)c1ccccc1	i	i	i	i	i	i
O=C(Nc1cccc(S(=O)(=O)N2CCCCCC2)c1)c1ccc2ccccc2n1	6.4	i	i	i	i	i
O=C(CN1CCCCCCC1)N/N=C/c1ccccc1F	i	i	i	i	i	i
CC1CCCCN1C(=O)COC(=O)c1cc(-c2cccs2)nn1-c1ccccc1 (configuration not stated)	i	i	i	i	i	i
COc1ccc(Cc2c(C(C)(C)C)nc3cc(C)c(Br)c(C)n23)c(C)c1	i	i	nt	1.8	nt	i
O=C(Nc1ccccc1)c1cccc(N2CCCC2=O)c1	i	i	i	i	i	12
NC1=NC(=O)/C(=C/C=C/c2cccs2)S1	i	i	i	i	4.8	i
CCCc1cc(=O)[nH]c(Nc2ccc3c(c2)OCCO3)n1	i	i	71	i	i	i
CC(=O)Nc1cc2c(cc1Cl)-c1ccc(F)cc1C2O (configuration not stated)	i	i	nt	1.5	i	i
COc1ccccc1C1=NN(C(=O)c2ccccc2)C(c2ccc(Br)cc2)C1 (configuration not stated)	i	i	i	i	i	i
O=C1NC(=Nc2ccccc2)S/C1=C\c1ccccc1	i	i	i	1.0	i	i
CCN(Cc1cc(=O)[nH]c2ccccc12)C(=O)c1ccc(C)cc1	i	i	i	1.8	i	i
COc1ccc(CCNc2nc(-c3ccncc3)cs2)cc1OC	i	i	66	i	i	i
Cc1ccc2nc(SCC(=O)Nc3cc(C)on3)[nH]c2c1	i	i	i	i	i	i
Cc1ccc2nc(/C(C#N)=C/c3ccccc3C(=O)O)[nH]c2c1	i	i	i	1.0	8.4	i
O=c1c2ccccc2ncn1Cc1ccc(Cl)cc1	nt	nt	i	nt	i	nt
Cc1ccc(OCCNC(=O)c2ccccc2F)cc1	i	i	i	i	i	i
COC(=O)[C@]12C[C@H](CC(=O)NCCCN3CCCC3=O)C(=O)N(Cc3cccc4ccccc34)C1=C[C@H](C1CCCC1)O[C@@H]2C	i	i	nt	i	nt	i
Cc1ccc(-c2nc3ccsc3c(=O)o2)cc1	5.9	i	i	i	i	i
Nc1ncnc2c1ncn2[C@@H]1O[C@H](C(=O)N2CCN(c3ccc(Cl)cn3)CC2)[C@@H](O)[C@H]1O	i	i	nt	i	nt	i
C[C@@H]1CN(Cc2nc(-c3cccs3)no2)C[C@H](C)O1	i	i	i	i	9.4	i
O=C(/C=C/c1ccc(Br)o1)Nc1nnc(C2CC2)s1	nt	nt	66	nt	nt	nt
SMILES	hcDAF-12 act	DAX1 inh-1	AHR act	ssDAF12 agonist	DAX1 inh-2	hgDAF12 agonist
COc1cc(/C=C(\C#N)c2nc3ccccc3[nH]2)c([N+](=O)[O-])cc1OCc1ccccc1	i	i	88	i	i	i
C/C(=C\C(=O)Nc1cscc1C)C(=O)O	i	i	i	1.1	i	i
CC1=C(CC(=O)c2ccc(Cl)cc2)C(=O)c2ccccc2C1=O	i	i	54.7	i	i	i
O=C(Nc1ccccc1N1CCCCC1)C1CCN(C(=O)c2ccc(Cl)cc2)CC1	i	i	i	i	i	i
Cc1ccc(C(O)(C(=O)NNc2ccc3ccccc3n2)c2ccc(C)cc2)cc1	i	i	i	i	i	i
Cn1c(C(=O)NCCc2c[nH]c3ccccc23)cc2sccc21	5.9	i	i	2.5	i	12
CCN(c1ccccc1)S(=O)(=O)c1ccc(C(=O)Nc2ccc(C)cn2)cc1	i	i	i	i	i	i
CC(C)Cc1cc(C(=O)Nc2ccc(Br)cc2)no1	i	i	i	i	i	i
Cc1ccc(-n2c(SCC(=O)Nc3ccccc3-c3ccccc3)nnc2-c2ccccc2)cc1	i	i	nt	i	nt	i
COc1ccc(C(=O)/C=C/Nc2ccc(S(=O)(=O)Nc3onc(C)c3C)cc2)cc1	i	3.9	i	1.2	i	11.0
CC(=O)C1C(c2ccc(F)cc2)C2C(C)=NN=C2CC1(C)O (configuration not stated)	i	i	i	i	i	i
Nc1nc2c(Cl)ccc(Cl)c2s1	i	i	i	i	i	i
Cc1ccccc1-n1c(Cn2c(=O)sc3ccccc32)nnc1SCC(N)=O	i	i	i	i	4.6	i
COc1ccc(C(=O)Nc2cnccn2)cc1[N+](=O)[O-]	i	i	i	i	i	i
Cc1ccc(C=Nc2ccccc2C(N)=O)cc1	5.9	i	i	i	i	11.8
O=C(Nc1nc2ccccc2s1)c1c(F)cccc1Cl	i	i	i	i	i	i
C=CCn1c(SCC(=O)NCC2CCCO2)nnc1-c1ccccc1 (configuration not stated)	i	i	i	i	i	i
O=C1NC(=S)S/C1=C\c1cc(Cl)ccc1Cl	i	3.7	nt	i	i	i
Cc1nc(CN2CCCCC2)cc(=O)[nH]1	i	i	i	i	i	i
COc1cc(Cl)cc(C(c2c(C(=O)O)[nH]c3ccccc23)c2c(C(=O)O)[nH]c3ccccc23)c1O	5.7	i	i	i	i	i
CC(C)CCn1c(CN2CCN(c3cccc(Cl)c3)CC2)nc2c1c(=O)n(C)c(=O)n2C	i	i	i	i	i	12.8
COc1ccccc1-n1cnc2cc(NCc3ccccn3)ccc21	i	i	i	i	i	i
Cc1ccc2nc(/C(C#N)=C/c3cn[nH]c3-c3ccc(F)cc3)[nH]c2c1	i	i	76	i	i	i
COCCC(=O)N1CCC(Oc2ccc(C(=O)NCCSC)cc2)CC1	i	i	i	i	6.9	i
O=S1(=O)CCC(NC(=S)Nc2ccc3ccccc3c2)C1 (configuration not stated)	i	i	i	i	i	i
SMILES	hcDAF-12 act	DAX1 inh-1	AHR act	ssDAF12 agonist	DAX1 inh-2	hgDAF12 agonist
Cc1cnc(NC(=O)c2cc3c(C)nn(-c4ccccc4)c3s2)s1	i	i	60.7	i	i	i
Cc1cc(C)c2nc(N)sc2c1	i	i	i	i	i	i
Cc1ccc(OCC(=O)NC(=S)Nc2ccccn2)c(Br)c1	i	i	i	i	i	i
NCCCC[C@H]1CNC(=S)N1CCCCC1CCCCC1	i	i	i	i	i	i
CCCC(=O)N(Cc1cc(=O)[nH]c2ccccc12)c1ccc(C)cc1	i	i	i	i	i	i
COC(=O)[C@]12C[C@H](CC(=O)N3CCSCC3)C(=O)N(CCC3=CCCCC3)C1=C[C@H](C1CCCC1)O[C@@H]2C	i	i	nt	i	nt	i

Screening results (PubChem)
